# Publication PMC7862700, “An all-to-all approach to the identification of sequence-specific readers for epigenetic DNA modifications on cytosine”
# Key:
# Assay in all cases: DAPPL (digital affinity profiling via proximity ligation, sequencing); 10 mM Tris-HCl pH 7.5, 50 mM NaCl, 1 mM DTT, 4% glycerol, room temperature, 30 min; GST-TFs on glutathione beads, 16-mer random dsDNA library, 0.1% formaldehyde crosslink after washing; high values mean tight binding
# Conditions in all cases: protein: recombinant; tags: N-terminal GST; dsDNA, one strand shown
# FLI1 = biological target: T1, FLI1 (Homo sapiens, UniProt Q01543 1-452)
# T1 sequence: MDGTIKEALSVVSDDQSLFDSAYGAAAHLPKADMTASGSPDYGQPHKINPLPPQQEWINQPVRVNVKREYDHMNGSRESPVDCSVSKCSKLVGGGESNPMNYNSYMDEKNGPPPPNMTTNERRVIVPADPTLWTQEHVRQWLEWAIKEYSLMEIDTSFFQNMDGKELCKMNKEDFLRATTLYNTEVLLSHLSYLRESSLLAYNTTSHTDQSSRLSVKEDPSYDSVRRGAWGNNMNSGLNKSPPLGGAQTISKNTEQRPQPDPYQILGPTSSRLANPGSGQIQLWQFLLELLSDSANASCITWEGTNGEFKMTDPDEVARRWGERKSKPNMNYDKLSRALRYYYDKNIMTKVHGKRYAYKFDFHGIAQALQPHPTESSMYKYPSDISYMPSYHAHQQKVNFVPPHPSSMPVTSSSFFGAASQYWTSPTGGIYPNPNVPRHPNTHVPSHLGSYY
# In short: (§1)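 Pools were built from human transcription factors expressed in yeast as GST fusions, captured on glutathione beads and DNA-barcoded, along with a tag-only sample. Incubation with 200 nmole of a 16-mer random double-stranded DNA library lasted 30 min at room temperature in Tris/NaCl/DTT/glycerol buffer, and was followed by washing, 0.1% formaldehyde crosslinking, proximity ligation, PCR amplification and Illumina NextSeq500 sequencing. Binding signal is the quotient of each hexamer's read frequency for a factor and its frequency for the tag-only sample.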
# ELK1 = biological target: T2, ELK1 (Homo sapiens, UniProt P19419 1-428)
# T2 sequence: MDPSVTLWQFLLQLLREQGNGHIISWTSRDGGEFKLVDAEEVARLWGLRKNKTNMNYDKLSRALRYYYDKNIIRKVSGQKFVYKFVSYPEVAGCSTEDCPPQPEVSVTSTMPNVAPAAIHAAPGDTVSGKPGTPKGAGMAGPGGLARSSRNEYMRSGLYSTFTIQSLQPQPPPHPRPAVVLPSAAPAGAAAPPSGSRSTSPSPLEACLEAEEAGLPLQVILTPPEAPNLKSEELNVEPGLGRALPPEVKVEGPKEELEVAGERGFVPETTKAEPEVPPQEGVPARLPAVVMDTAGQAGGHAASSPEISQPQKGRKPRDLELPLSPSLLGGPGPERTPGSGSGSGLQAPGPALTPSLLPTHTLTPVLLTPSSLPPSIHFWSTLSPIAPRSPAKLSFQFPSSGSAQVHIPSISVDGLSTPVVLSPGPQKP
# In short: as §1
# GABPA = biological target: T3, GABPA (Homo sapiens, UniProt Q06546 1-454)
# T3 sequence: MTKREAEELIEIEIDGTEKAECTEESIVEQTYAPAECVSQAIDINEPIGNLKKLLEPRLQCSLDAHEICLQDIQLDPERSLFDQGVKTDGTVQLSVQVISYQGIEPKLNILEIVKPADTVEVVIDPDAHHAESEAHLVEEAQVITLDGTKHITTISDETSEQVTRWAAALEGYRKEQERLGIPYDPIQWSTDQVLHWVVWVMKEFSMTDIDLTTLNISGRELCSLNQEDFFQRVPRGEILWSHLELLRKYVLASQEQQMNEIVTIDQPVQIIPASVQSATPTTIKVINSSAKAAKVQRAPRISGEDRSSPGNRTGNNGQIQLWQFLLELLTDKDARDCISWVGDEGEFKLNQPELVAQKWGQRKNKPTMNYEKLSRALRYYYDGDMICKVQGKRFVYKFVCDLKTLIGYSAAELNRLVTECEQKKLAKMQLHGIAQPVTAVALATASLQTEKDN
# In short: as §1
# ERG = biological target: T4, ERG (Homo sapiens, UniProt P11308 1-479)
# T4 sequence: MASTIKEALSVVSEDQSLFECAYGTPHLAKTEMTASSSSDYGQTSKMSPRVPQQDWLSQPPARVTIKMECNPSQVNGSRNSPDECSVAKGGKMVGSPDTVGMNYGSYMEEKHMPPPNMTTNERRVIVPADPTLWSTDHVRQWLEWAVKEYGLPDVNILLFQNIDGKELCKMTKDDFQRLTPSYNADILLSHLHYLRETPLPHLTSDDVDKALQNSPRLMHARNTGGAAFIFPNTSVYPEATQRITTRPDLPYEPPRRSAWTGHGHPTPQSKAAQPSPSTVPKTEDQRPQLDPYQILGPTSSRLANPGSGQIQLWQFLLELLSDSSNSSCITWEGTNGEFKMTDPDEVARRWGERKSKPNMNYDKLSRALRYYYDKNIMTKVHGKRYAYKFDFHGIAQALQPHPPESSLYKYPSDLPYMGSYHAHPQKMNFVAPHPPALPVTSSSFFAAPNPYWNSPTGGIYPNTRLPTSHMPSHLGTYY
# In short: as §1
# ELF1 = ELF1 (Homo sapiens, UniProt P32519 1-619)
# ELF1, sequence (P32519 whole entry): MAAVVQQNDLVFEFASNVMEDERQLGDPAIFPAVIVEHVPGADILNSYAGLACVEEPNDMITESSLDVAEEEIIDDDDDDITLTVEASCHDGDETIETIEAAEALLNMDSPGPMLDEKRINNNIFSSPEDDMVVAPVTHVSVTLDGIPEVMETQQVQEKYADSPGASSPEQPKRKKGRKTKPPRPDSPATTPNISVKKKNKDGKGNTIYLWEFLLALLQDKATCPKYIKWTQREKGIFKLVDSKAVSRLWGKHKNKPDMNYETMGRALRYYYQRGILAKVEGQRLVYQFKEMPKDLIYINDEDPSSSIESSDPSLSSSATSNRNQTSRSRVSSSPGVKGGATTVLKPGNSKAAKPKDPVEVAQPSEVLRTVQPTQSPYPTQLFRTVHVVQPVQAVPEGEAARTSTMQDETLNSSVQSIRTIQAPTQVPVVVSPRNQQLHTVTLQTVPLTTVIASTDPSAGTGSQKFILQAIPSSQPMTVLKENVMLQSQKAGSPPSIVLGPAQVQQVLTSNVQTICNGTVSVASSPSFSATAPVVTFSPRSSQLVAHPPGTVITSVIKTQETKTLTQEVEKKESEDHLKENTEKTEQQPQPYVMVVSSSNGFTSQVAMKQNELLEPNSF
# In short: as §1
# EHF = biological target: T5, EHF (Homo sapiens, UniProt Q9NZC4 1-300)
# T5 sequence: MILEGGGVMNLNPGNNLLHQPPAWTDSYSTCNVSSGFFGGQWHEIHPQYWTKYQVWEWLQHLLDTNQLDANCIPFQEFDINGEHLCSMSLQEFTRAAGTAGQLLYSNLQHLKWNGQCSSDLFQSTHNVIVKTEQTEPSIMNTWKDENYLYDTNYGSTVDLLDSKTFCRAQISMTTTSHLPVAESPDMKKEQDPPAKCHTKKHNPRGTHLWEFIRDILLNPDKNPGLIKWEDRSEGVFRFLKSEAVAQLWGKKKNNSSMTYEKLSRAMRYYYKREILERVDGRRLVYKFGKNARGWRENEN
# In short: as §1
# SPI1 = SPI1 (Homo sapiens, UniProt P17947 1-270)
# In short: as §1
# SPIB = SPIB (Homo sapiens, UniProt Q01892 1-262)
# SPIB, sequence (Q01892 whole entry): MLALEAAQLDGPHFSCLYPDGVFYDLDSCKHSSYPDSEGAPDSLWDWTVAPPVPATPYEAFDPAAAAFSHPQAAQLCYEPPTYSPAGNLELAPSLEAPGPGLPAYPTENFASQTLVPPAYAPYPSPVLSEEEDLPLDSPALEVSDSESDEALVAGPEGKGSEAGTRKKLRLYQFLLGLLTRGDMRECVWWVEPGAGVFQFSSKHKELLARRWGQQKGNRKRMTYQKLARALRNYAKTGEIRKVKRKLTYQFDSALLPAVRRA
# In short: as §1
# ELK3 = biological target: T6, ELK3 (Homo sapiens, UniProt P41970 1-407)
# T6 sequence: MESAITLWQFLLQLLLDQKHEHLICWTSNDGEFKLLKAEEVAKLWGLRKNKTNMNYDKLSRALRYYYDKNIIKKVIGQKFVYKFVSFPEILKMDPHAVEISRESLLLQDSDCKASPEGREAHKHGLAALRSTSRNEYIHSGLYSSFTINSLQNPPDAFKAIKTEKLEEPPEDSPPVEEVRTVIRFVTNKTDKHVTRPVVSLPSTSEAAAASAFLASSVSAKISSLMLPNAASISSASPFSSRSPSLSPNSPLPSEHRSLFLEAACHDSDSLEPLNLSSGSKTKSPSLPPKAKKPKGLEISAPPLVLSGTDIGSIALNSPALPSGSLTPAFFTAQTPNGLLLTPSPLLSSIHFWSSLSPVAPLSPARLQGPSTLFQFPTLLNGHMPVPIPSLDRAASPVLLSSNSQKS
# In short: as §1
# FEV = biological target: T7, FEV (Homo sapiens, UniProt Q99581 1-238)
# T7 sequence: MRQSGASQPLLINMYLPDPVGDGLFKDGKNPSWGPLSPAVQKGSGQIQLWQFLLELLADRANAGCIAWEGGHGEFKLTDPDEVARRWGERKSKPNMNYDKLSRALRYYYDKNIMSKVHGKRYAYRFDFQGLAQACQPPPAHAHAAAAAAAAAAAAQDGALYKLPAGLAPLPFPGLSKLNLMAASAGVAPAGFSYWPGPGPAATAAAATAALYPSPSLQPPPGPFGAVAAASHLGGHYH
# In short: as §1
# ETV5 = ETV5 (Homo sapiens, UniProt P41161 1-510)
# ETV5, sequence (P41161 whole entry): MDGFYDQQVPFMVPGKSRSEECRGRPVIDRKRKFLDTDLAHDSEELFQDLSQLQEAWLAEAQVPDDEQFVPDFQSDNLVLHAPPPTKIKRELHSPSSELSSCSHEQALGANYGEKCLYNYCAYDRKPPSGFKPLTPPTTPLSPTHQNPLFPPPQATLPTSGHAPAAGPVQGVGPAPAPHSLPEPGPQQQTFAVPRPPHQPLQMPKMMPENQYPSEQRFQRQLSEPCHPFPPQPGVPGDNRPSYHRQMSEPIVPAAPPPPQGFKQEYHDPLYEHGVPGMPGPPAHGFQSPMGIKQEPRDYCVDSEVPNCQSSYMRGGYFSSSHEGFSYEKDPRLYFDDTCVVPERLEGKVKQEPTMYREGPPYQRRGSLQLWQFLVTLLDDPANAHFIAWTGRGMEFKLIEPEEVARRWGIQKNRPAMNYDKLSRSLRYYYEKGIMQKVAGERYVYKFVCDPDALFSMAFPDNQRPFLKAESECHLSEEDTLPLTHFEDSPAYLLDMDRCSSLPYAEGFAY
# In short: as §1
# SPIC = biological target: T8, SPIC (Homo sapiens, UniProt Q8N5J4 1-248)
# T8 sequence: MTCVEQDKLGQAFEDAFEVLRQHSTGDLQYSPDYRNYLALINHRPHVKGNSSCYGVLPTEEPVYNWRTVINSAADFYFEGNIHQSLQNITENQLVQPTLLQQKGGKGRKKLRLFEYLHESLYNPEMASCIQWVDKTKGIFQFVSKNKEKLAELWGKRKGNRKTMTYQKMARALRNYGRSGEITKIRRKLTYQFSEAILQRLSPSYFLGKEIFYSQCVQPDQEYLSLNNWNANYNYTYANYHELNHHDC
# In short: as §1
# ELF4 = ELF4 (Homo sapiens, UniProt Q99607 1-663)
# ELF4, sequence (Q99607 whole entry): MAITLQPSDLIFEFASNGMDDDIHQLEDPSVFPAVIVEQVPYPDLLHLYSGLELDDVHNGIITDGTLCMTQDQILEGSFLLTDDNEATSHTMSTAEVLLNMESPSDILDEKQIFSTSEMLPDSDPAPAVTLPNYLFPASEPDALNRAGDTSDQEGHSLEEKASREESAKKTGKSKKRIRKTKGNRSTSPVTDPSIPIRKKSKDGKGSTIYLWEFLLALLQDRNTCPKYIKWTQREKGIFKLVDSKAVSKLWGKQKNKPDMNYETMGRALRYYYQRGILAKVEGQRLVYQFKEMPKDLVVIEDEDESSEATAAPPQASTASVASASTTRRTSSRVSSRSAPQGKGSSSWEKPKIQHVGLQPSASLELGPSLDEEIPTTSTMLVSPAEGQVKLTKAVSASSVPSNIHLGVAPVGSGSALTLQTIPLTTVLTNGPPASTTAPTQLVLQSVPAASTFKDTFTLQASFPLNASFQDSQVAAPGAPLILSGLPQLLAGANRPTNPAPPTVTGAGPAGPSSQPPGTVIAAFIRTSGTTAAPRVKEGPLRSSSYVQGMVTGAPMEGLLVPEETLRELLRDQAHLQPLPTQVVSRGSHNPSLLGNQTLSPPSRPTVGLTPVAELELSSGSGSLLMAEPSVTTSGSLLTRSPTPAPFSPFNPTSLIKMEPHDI
# In short: as §1
# ELK4 = biological target: T9, ELK4 (Homo sapiens, UniProt P28324-2 1-405)
# T9 sequence: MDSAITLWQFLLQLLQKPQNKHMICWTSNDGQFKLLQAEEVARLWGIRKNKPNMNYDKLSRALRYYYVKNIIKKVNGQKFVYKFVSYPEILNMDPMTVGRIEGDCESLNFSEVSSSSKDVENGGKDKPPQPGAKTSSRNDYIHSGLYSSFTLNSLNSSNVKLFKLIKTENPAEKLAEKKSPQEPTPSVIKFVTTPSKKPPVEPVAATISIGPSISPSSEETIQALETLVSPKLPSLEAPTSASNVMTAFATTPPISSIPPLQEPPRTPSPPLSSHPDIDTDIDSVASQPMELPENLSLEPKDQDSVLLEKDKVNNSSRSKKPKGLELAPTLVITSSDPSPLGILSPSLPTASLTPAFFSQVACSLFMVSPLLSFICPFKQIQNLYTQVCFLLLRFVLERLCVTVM
# In short: as §1
# ETV2 = biological target: T10, ETV2 (Homo sapiens, UniProt O00321 1-342)
# T10 sequence: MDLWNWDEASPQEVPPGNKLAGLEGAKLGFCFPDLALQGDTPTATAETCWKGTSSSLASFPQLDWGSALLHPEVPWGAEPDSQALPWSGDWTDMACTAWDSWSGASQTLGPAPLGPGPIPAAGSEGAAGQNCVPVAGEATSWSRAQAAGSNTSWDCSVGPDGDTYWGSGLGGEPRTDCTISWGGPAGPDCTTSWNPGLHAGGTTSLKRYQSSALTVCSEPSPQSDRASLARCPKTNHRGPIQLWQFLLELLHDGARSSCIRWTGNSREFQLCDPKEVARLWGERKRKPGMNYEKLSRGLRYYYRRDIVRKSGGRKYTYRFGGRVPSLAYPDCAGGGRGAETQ
# In short: as §1
# ELF3 = biological target: T11, ELF3 (Homo sapiens, UniProt P78545 1-371)
# T11 sequence: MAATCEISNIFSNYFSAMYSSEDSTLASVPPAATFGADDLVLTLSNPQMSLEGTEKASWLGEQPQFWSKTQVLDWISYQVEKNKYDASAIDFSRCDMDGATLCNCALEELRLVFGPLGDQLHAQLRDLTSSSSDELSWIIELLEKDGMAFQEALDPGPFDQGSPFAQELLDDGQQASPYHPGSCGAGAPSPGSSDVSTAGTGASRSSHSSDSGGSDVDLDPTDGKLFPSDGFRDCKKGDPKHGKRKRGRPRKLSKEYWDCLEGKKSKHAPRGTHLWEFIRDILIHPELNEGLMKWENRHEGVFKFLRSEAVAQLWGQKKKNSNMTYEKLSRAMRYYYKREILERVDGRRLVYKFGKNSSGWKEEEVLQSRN
# In short: as §1
# ETV1 = ETV1 (Homo sapiens, UniProt P50549 1-477)
# ETV1, sequence (P50549 whole entry): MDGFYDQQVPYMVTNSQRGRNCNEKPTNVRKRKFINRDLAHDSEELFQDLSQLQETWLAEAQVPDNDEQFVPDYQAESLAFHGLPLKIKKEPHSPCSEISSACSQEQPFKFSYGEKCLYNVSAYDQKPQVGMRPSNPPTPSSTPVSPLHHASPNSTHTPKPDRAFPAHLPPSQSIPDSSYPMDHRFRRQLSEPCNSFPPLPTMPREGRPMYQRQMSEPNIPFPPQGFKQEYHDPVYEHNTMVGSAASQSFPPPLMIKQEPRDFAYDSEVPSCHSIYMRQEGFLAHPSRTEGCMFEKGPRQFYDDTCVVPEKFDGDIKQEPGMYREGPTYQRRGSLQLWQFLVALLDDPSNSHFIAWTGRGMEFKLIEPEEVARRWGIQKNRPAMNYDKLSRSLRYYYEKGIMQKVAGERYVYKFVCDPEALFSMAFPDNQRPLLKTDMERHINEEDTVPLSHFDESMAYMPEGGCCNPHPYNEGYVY
# In short: as §1
sequence,measurement,setting,value
CACACT,binding signal,FLI1,"1.18 fold enrichment (6-mer frequency, TF over GST control)"
same,binding signal,ELK1,"1.11 fold enrichment (6-mer frequency, TF over GST control)"
same,binding signal,GABPA,"1.17 fold enrichment (6-mer frequency, TF over GST control)"
same,binding signal,ERG,"1.18 fold enrichment (6-mer frequency, TF over GST control)"
same,binding signal,ELF1,"1.21 fold enrichment (6-mer frequency, TF over GST control)"
same,binding signal,EHF,"1.2 fold enrichment (6-mer frequency, TF over GST control)"
same,binding signal,SPI1,"1.16 fold enrichment (6-mer frequency, TF over GST control)"
same,binding signal,SPIB,"1.14 fold enrichment (6-mer frequency, TF over GST control)"
same,binding signal,ELK3,"1.24 fold enrichment (6-mer frequency, TF over GST control)"
same,binding signal,FEV,"1.21 fold enrichment (6-mer frequency, TF over GST control)"
same,binding signal,ETV5,"1.23 fold enrichment (6-mer frequency, TF over GST control)"
same,binding signal,SPIC,"1.13 fold enrichment (6-mer frequency, TF over GST control)"
same,binding signal,ELF4,"1.23 fold enrichment (6-mer frequency, TF over GST control)"
same,binding signal,ELK4,"1.13 fold enrichment (6-mer frequency, TF over GST control)"
same,binding signal,ETV2,"1.14 fold enrichment (6-mer frequency, TF over GST control)"
same,binding signal,ELF3,"1.21 fold enrichment (6-mer frequency, TF over GST control)"
same,binding signal,ETV1,"1.14 fold enrichment (6-mer frequency, TF over GST control)"
GTACAC,binding signal,FLI1,"1.18 fold enrichment (6-mer frequency, TF over GST control)"
same,binding signal,ELK1,"1.31 fold enrichment (6-mer frequency, TF over GST control)"
same,binding signal,GABPA,"1.18 fold enrichment (6-mer frequency, TF over GST control)"
same,binding signal,ERG,"1.29 fold enrichment (6-mer frequency, TF over GST control)"
same,binding signal,ELF1,"1.17 fold enrichment (6-mer frequency, TF over GST control)"
same,binding signal,EHF,"1.14 fold enrichment (6-mer frequency, TF over GST control)"
same,binding signal,SPI1,"1.18 fold enrichment (6-mer frequency, TF over GST control)"
same,binding signal,SPIB,"1.18 fold enrichment (6-mer frequency, TF over GST control)"
same,binding signal,ELK3,"1.23 fold enrichment (6-mer frequency, TF over GST control)"
same,binding signal,FEV,"1.2 fold enrichment (6-mer frequency, TF over GST control)"
same,binding signal,ETV5,"1.27 fold enrichment (6-mer frequency, TF over GST control)"
same,binding signal,SPIC,"1.33 fold enrichment (6-mer frequency, TF over GST control)"
same,binding signal,ELF4,"1.29 fold enrichment (6-mer frequency, TF over GST control)"
same,binding signal,ELK4,"1.23 fold enrichment (6-mer frequency, TF over GST control)"
same,binding signal,ETV2,"1.17 fold enrichment (6-mer frequency, TF over GST control)"
same,binding signal,ELF3,"1.26 fold enrichment (6-mer frequency, TF over GST control)"
same,binding signal,ETV1,"1.2 fold enrichment (6-mer frequency, TF over GST control)"
